This passage reports growth inhibition results from PubChem BioAssay (NCI).

Assay [1] in a line: NCI Yeast Anticancer Drug Screen. Data for the rad50 strain (AID 155).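 Also: 0% = growth of vehicle-only cultures of the same strain.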 To be noted: S. cerevisiae rad50 strain growth inhibition, stronger effect = higher value. An outline of the steps:
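Growth of the mutant yeast was measured after compound exposure and referenced to vehicle-treated cultures.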

A short description of assay [2]: NCI Yeast Anticancer Drug Screen. Data for the mec2-1 strain (AID 157). To be noted: S. cerevisiae mec2-1 strain, stronger effect = higher value. Summed up:
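Vehicle-treated cultures served as reference for growth inhibition of compound-exposed mec2-1 yeast.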

Assay [3] in a line: NCI Yeast Anticancer Drug Screen. Data for the sgs1 mgt1 strain (AID 161).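 Also: 0% = growth of cultures given vehicle only.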 The note with it: S. cerevisiae sgs1 mgt1 strain, stronger effect = higher value. Summed up: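 Genetically altered yeast, compound exposure, growth inhibition relative to vehicle.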
Assay [4] in a line: NCI Yeast Anticancer Drug Screen. Data for the cln2 rad14 strain (AID 165).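 Also: 0% = growth equal to vehicle treated cultures.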 To be noted: S. cerevisiae cln2 rad14 strain, stronger effect = higher value. Summed up: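 Each compound was tested on cln2 rad14 yeast. Inhibition of growth was calculated against vehicle-exposed controls.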
Assay [5] can be described thus: NCI Yeast Anticancer Drug Screen. Data for the bub3 strain (AID 167). The note with it: S. cerevisiae bub3 mutant strain, stronger effect = higher value. An outline of the steps:
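Whole-cell yeast assay. The mutant strain was incubated with compounds, and growth inhibition was determined by comparison with vehicle-treated cells.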

Assay [6] is described as follows: NCI Yeast Anticancer Drug Screen. Data for the mlh1 rad18 strain (AID 175). The note with it: S. cerevisiae mlh1 rad18 strain growth inhibition, stronger effect = higher value. An outline of the steps:
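Vehicle-treated cultures served as the reference for growth inhibition in a yeast strain carrying DNA damage repair alterations exposed to each compound.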

Setting [7] is: at 5.0 µM (retest, dose inferred, filed as 0.5).
The mark [8] stands for this setting: at 50.0 µM (retest, dose inferred, filed as 5.0).

Each structure is given as a SMILES string. This is part of a sample that, as a whole, favours compounds with a hit. Of some 79,000 tested, about 15% had one in any assay. Unmarked numbers belong to inactive results. Active and inactive are the calls of the source. Rule as the data show it: active = growth inhibition above about 70%; inactive = the rest.

Consider `CCOc1ccc(C=Nc2ccc(/C=C(\C)C(=O)OCCC(C)C)cc2)cc1`, for which the growth inhibition in assay [1] (setting [7]) is 50%; in assay [1] (setting [8]), 98% (active); in assay [1] (at 50.0 µM), 97.6% (active); in assay [2] (setting [7]) it was 72% (active); in assay [2] (setting [8]), 99% (active); in assay [2] (at 50.0 µM) it was 98.2% (active). Also, the growth inhibition was 85% (active) in assay [3] (setting [7]); 99% (active) in assay [3] (setting [8]); 97.5% (active) in assay [3] (at 50.0 µM); 94% (active) in assay [4] (setting [7]); 98% (active) in assay [4] (setting [8]); 97.2% (active) in assay [4] (at 50.0 µM). Further, the growth inhibition in assay [5] (setting [7]) is 86% (active); in assay [5] (setting [8]), 97% (active); in assay [5] (at 50.0 µM) it was 82.2% (active); in assay [6] (setting [7]) it was 92% (active); in assay [6] (setting [8]), 99% (active); in assay [6] (at 50.0 µM), 98% (active).
For the compound `CCCCCCCCCSC(=S)N(C)NC(=O)c1ccccn1`, the growth inhibition in assay [1] (setting [7]) was 14%; in assay [1] (setting [8]), 70% (active); in assay [1] (at 50.0 µM), 89% (active); in assay [2] (setting [7]), 6%; in assay [2] (setting [8]) it was 81% (active); in assay [2] (at 50.0 µM), 94% (active). The growth inhibition in assay [3] (setting [7]) was 4%; in assay [3] (setting [8]), 82% (active); in assay [3] (at 50.0 µM), 93.8% (active); in assay [4] (setting [7]), -3%; in assay [4] (setting [8]), 71% (active); in assay [4] (at 50.0 µM), 92.1% (active). Besides, the growth inhibition is -7% in assay [5] (setting [7]); 78% (active) in assay [5] (setting [8]); 92% (active) in assay [5] (at 50.0 µM); 8% in assay [6] (setting [7]); 85% (active) in assay [6] (setting [8]); 93.7% (active) in assay [6] (at 50.0 µM).
For `CC1=C/C(=C(/c2ccc(O)c(C)c2)c2ccccc2C(=O)O)C=CC1=O`, the growth inhibition in assay [1] (setting [7]) is -13%; in assay [1] (setting [8]), 99% (active); in assay [1] (at 50.0 µM), 99% (active); in assay [2] (setting [7]), -3%; in assay [2] (setting [8]) it was 99% (active); in assay [2] (at 50.0 µM), 99.5% (active). Besides, the growth inhibition is -9% in assay [3] (setting [7]); 99% (active) in assay [3] (setting [8]); 99.1% (active) in assay [3] (at 50.0 µM); -28% in assay [4] (setting [7]); 98% (active) in assay [4] (setting [8]); 99.1% (active) in assay [4] (at 50.0 µM). In addition, the growth inhibition in assay [5] (setting [7]) is -8%; in assay [5] (setting [8]) it was 99% (active); in assay [5] (at 50.0 µM), 99.2% (active); in assay [6] (setting [7]) it was 6%; in assay [6] (setting [8]), 99% (active); in assay [6] (at 50.0 µM), 99% (active).
As for `Clc1ccnc2c1ccc1c(Cl)ccnc12`, the growth inhibition in assay [1] (setting [7]) is 8%; in assay [1] (setting [8]), 53%; in assay [1] (at 50.0 µM), 43.6%; in assay [2] (setting [7]), -17%; in assay [2] (setting [8]), 2%; in assay [2] (at 50.0 µM), 26.4%. Besides, the growth inhibition is 1% in assay [3] (setting [7]); 12% in assay [3] (setting [8]); 20.7% in assay [3] (at 50.0 µM); 5% in assay [4] (setting [7]); -10% in assay [4] (setting [8]); 13.9% in assay [4] (at 50.0 µM). The growth inhibition in assay [5] (setting [7]) was -74%; in assay [5] (setting [8]) it was 10%; in assay [5] (at 50.0 µM), 40.6%; in assay [6] (setting [7]), 3%; in assay [6] (setting [8]), 15%; in assay [6] (at 50.0 µM) it was 45.9%.
Consider `Cc1ccc(S(=O)(=O)OC(COC(=O)c2ccc([N+](=O)[O-])cc2)C2OC(C)(C)OC2C(SCc2ccccc2)SCc2ccccc2)cc1` (stereo not given), for which the growth inhibition in assay [1] (setting [7]) is 4%; in assay [1] (setting [8]) it was 10%; in assay [1] (at 50.0 µM), 96.8% (active); in assay [2] (setting [7]), 5%; in assay [2] (setting [8]), 1%; in assay [2] (at 50.0 µM), 86.5% (active). Besides, the growth inhibition was -1% in assay [3] (setting [7]); 5% in assay [3] (setting [8]); 95.5% (active) in assay [3] (at 50.0 µM); 2% in assay [4] (setting [7]); 8% in assay [4] (setting [8]); 39.2% in assay [4] (at 50.0 µM). Besides, the growth inhibition was 17% in assay [5] (setting [7]); 23% in assay [5] (setting [8]); 89% (active) in assay [5] (at 50.0 µM); 6% in assay [6] (setting [7]); -2% in assay [6] (setting [8]); 93.7% (active) in assay [6] (at 50.0 µM).
As for `CCOC(=O)C(Br)c1nc2ccccc2[nH]c1=O` (stereo not given), the growth inhibition in assay [1] (setting [7]) was 2%; in assay [1] (setting [8]) it was 73% (active); in assay [1] (at 50.0 µM), 68.3%; in assay [2] (setting [7]), -10%; in assay [2] (setting [8]), 81% (active); in assay [2] (at 50.0 µM), 74.2% (active). Moreover, the growth inhibition in assay [3] (setting [7]) was 2%; in assay [3] (setting [8]), 96% (active); in assay [3] (at 50.0 µM) it was 49.1%; in assay [4] (setting [7]) it was 2%; in assay [4] (setting [8]) it was 49%; in assay [4] (at 50.0 µM) it was 28.7%. Also, the growth inhibition in assay [5] (setting [7]) is -7%; in assay [5] (setting [8]) it was 86% (active); in assay [5] (at 50.0 µM), 81.6% (active); in assay [6] (setting [7]), -5%; in assay [6] (setting [8]), 98% (active); in assay [6] (at 50.0 µM), 92.2% (active).
Turning to `Nc1ccc(S(=O)(=O)Nc2nc3ccccc3nc2N2CCCCC2)cc1`, the growth inhibition is 29% in assay [1] (setting [7]); 46% in assay [1] (setting [8]); 51.8% in assay [1] (at 50.0 µM); 35% in assay [2] (setting [7]); 44% in assay [2] (setting [8]); 40.8% in assay [2] (at 50.0 µM). The growth inhibition in assay [3] (setting [7]) is 32%; in assay [3] (setting [8]) it was 94% (active); in assay [3] (at 50.0 µM) it was 64.7%; in assay [4] (setting [7]), 36%; in assay [4] (setting [8]) it was 91% (active); in assay [4] (at 50.0 µM), 32.3%. Moreover, the growth inhibition in assay [5] (setting [7]) is 30%; in assay [5] (setting [8]), 96% (active); in assay [5] (at 50.0 µM) it was 76.4% (active); in assay [6] (setting [7]), 44%; in assay [6] (setting [8]), 60%; in assay [6] (at 50.0 µM), 85.9% (active).
Consider `Cc1cc(NC(=S)SCc2ccc(Cl)cc2)ccc1F`, for which the growth inhibition in assay [1] (setting [7]) is 5%; in assay [1] (setting [8]), 66%; in assay [1] (at 50.0 µM), 97.5% (active); in assay [2] (setting [7]), 1%; in assay [2] (setting [8]), 70% (active); in assay [2] (at 50.0 µM) it was 96% (active). Besides, the growth inhibition in assay [3] (setting [7]) is 2%; in assay [3] (setting [8]), 95% (active); in assay [3] (at 50.0 µM), 97.8% (active); in assay [4] (setting [7]) it was -7%; in assay [4] (setting [8]), 99% (active); in assay [4] (at 50.0 µM), 88% (active). Besides, the growth inhibition in assay [5] (setting [7]) was 19%; in assay [5] (setting [8]), 97% (active); in assay [5] (at 50.0 µM), 98.5% (active); in assay [6] (setting [7]), 2%; in assay [6] (setting [8]), 89% (active); in assay [6] (at 50.0 µM), 96.4% (active).
With `O=[N+]([O-])/C(C=Nc1ccccc1)=C/Nc1ccccc1`, the growth inhibition in assay [1] (setting [7]) was -17%; in assay [1] (setting [8]), 51%; in assay [1] (at 50.0 µM), 71.5% (active); in assay [2] (setting [7]), -10%; in assay [2] (setting [8]) it was 33%; in assay [2] (at 50.0 µM), 67.3%. Also, the growth inhibition is 2% in assay [3] (setting [7]); 46% in assay [3] (setting [8]); 83.5% (active) in assay [3] (at 50.0 µM); -6% in assay [4] (setting [7]); 48% in assay [4] (setting [8]); 37.5% in assay [4] (at 50.0 µM). Moreover, the growth inhibition was 16% in assay [5] (setting [7]); 73% (active) in assay [5] (setting [8]); 31.6% in assay [5] (at 50.0 µM); -15% in assay [6] (setting [7]); 83% (active) in assay [6] (setting [8]); 76.6% (active) in assay [6] (at 50.0 µM).
For the compound `O=C1c2ccccc2SCC12OC2c1ccc(Cl)cc1` (stereo not given), the growth inhibition is 9% in assay [1] (setting [7]); 85% (active) in assay [1] (setting [8]); 95% (active) in assay [1] (at 50.0 µM); 4% in assay [2] (setting [7]); 88% (active) in assay [2] (setting [8]); 93.5% (active) in assay [2] (at 50.0 µM). Further, the growth inhibition was 16% in assay [3] (setting [7]); 92% (active) in assay [3] (setting [8]); 95.5% (active) in assay [3] (at 50.0 µM); 1% in assay [4] (setting [7]); 87% (active) in assay [4] (setting [8]); 92% (active) in assay [4] (at 50.0 µM). Also, the growth inhibition in assay [5] (setting [7]) is 21%; in assay [5] (setting [8]), 91% (active); in assay [5] (at 50.0 µM) it was 94.9% (active); in assay [6] (setting [7]), 12%; in assay [6] (setting [8]), 91% (active); in assay [6] (at 50.0 µM) it was 95.1% (active).
